Sampled rows, rich in hits. Any-hit rate of the full collection: about 20%.
Pf growth 48h: inhibits P. falciparum growth in the first generation, 48 h; Potency, µM (highest dose often 28.7 µM), inactives show top-dose activity change, negative = inhibition, hits mostly inhibitors; P. falciparum luciferase growth in erythrocytes, 48 h; hit rate 5.9% among 310,000; also: potency is read from the fitted curve at half-maximal effect; % is scaled to controls: 0 for no effect and ±100 for the full control effect
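Read-out is firefly luciferase luminescence from an integrated reporter in P. falciparum, so falling signal marks reduced parasite growth. Infected erythrocytes were at 2% hematocrit and 0.1% parasitemia (final) in Albumax-supplemented RPMI 1640.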
Pf growth 96h: P. falciparum growth inhibition at 96 hour, primary screen for plastid delayed-death inhibitors; Potency, µM (series often up to 28.7 µM), without a hit: at the highest dose activity change, negative = inhibition, usual class: inhibitors; P. falciparum luciferase reporter growth, 96 h; hit rate 6.9% among 320,000; also: potency is read from the fitted curve at half-maximal effect; % is scaled to controls: 0 for no effect and ±100 for the full control effect
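Cell-based qHTS: luciferase-tagged P. falciparum in erythrocytes (2% hematocrit, 0.05% parasitemia final) incubated with compounds for 96 hours, 37 C, 5% CO2; luciferase detection reagent then added and luminescence measured.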
Cycloheximide cs: counter-screen for Shiga toxin inhibitors: cycloheximide protein synthesis inhibition; cell reporter, cycloheximide protein synthesis inhibition counterscreen; max response, %; hit rate 12% among 300,000; in the data active = max response mostly above about 13%, no sharp cut-off; inactive = mostly below about 14%; also: read at 38.3 µM for the half of the compounds with a filed dose; 0% is about no effect
HCMV antiviral: inhibitors of human cytomegalovirus; activity change, negative = inhibition, % at 57.5 µM; HFF cells, HCMV-luciferase reporter, 72 h; active compounds read low; hit rate 4.5% among 410,000; AID 1259415; in the data active = activity change below about -60%; inconclusive = no clear call, values can overlap the other calls; inactive = above about -39%; also: % is scaled to controls: 0 for no effect and ±100 for the full control effect
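Inhibition of viral replication was scored as loss of reporter luminescence in HFFs infected with HCMV-luciferase (MOI 1 PFU/cell) for 72 h; compounds tested at 2 doses, normalized to buffer and Salinomycin controls.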
Shiga inhibitor: inhibitors of Shiga toxin in Vero cells; inhibition, % at 38.7 µM; Vero cells, Shiga toxin protein synthesis inhibition reporter; hit rate 9.2% among 290,000; in the data active = inhibition mostly above about 28%, no sharp cut-off; inactive = mostly below about 43%; also: 0% is about no effect
* marks the source's active call; other numbers are inactive results; i = inactive; ? = inconclusive; . = no result given; ! = a repeat was not active; [ ] = another dose, or the depositor's remark. Unless noted, calls follow the shape of the dose curve; as a rule, active = well fitted inhibition curve with a large enough effect; inconclusive = small, poorly fitted or top-dose-only effect, or another doubt; inactive = no such curve, though single readings can be large or run the other way.

SMILES	Pf growth 48h	Pf growth 96h	Cycloheximide cs	HCMV antiviral	Shiga inhibitor
CNC(=S)N(Cc1cc2cc(C)ccc2n2nnnc12)CC(C)(C)CN(C)C	?	5.9µM*	-3	-38	-17
N/C(=N\OC(=O)c1ccc(Cl)c(Cl)c1)c1cccc(CSc2ccccn2)c1	56%	73%	29*	73	62*
O=C(CNc1ccc2ccccc2c1)N/N=C/c1ccc([N+](=O)[O-])o1	9.3µM*	3.3µM*	3	2	15
CCc1ccc(CNC(=O)c2cccc(-n3c(C)nc4cccnc43)c2)cc1	.	.	.	0	.
O=C(Nc1nnc(CC2=CCCCC2)s1)c1cccs1	59%	.	30*	68	100*
COc1cc(C#N)c(NS(=O)(=O)c2ccc3[nH]c(=O)sc3c2)cc1OC	22%	6%	1	24	-7
O=C1c2ccccc2C(=O)N1CSc1nnc(Nc2ccccc2F)s1	53%	15%	22*	65	30
COc1ccc(OC)c(CCNc2ncnc3onc(-c4ccc(F)cc4)c23)c1	.	.	.	-25	.
COc1ccc(C(=O)N2CCC(c3c[nH]c4ccccc34)(c3c[nH]c4ccccc34)CC2)cc1	.	.	.	19	.
Cc1ccc(OCCNC(=O)c2cccc(C)c2)cc1	-17%	?	10	46	8
N#Cc1c(/N=C\c2ccc(O)c([N+](=O)[O-])c2)sc2c1CCCC2	72%	82%	44*	-13	45
COc1ccccc1N1CCN(S(=O)(=O)c2cnc[nH]2)CC1	.	-2%	-1	18	-4
O=C1NCCN/C1=C\C(=O)c1ccc(Cl)cc1	145%	315%	55*	85	67*
CCOc1cc(/C=C2/C(=O)ON=C2C)ccc1O	12%[0.00184 µM]	0.093µM*	-4	-1	-4
O=C(CNC(=O)c1ccccc1)OCC(=O)N1N=C(c2ccc(Cl)cc2)CC1c1ccco1 (stereo not given)	?	3%	5	5	11
COc1cccc(OCCNC(=O)c2ccc(C)cc2)c1	29%	33%	27*	.	40*
O=C(O)c1cc(/C=N\O)ccc1OCc1ccccc1	46%	.	3	23	23
O=C(Nc1ccccc1)c1ccn[nH]1	337%	?	38*	54	94*
Cc1cc(C)c(C#N)c(Sc2nnnn2-c2ccccc2)n1	-3%	2.3µM*	-4	-28	-3
Cc1cc(C(=O)NC2CC(C)(C)Cc3c2cnn3-c2cccc(F)c2)n(C)n1 (stereo not given)	?	9.3µM*	14	4	18
Cc1ccc(NC(=O)CSc2nc3ccccc3nc2N2CCOCC2)c(C)c1	-25%	?	-2	-71*	4
O=C(NCc1cccc(Cl)c1)c1ccc2c(Cl)c3c(nc2c1)CCCC3	.	.	.	-78*	.
Nc1ncc(S(=O)(=O)NCc2ccccc2F)cn1	.	.	.	-34	.
O=C(CSc1nc2ccccc2nc1N1CCOCC1)Nc1ccccc1F	0%	-15%	20*	-1	24*
COc1cc(OC)c(C(=O)OC(C)C(=O)NCc2ccc3c(c2)OCO3)cc1OC (stereo not given)	.	.	.	0	.
SMILES	Pf growth 48h	Pf growth 96h	Cycloheximide cs	HCMV antiviral	Shiga inhibitor
O=C1c2ccccc2-c2n[nH]c(=O)c3ccc(N4CCCCC4)c1c23	-24%	-16%	21	-62*	44
CCc1c(C)nc(SCC(=O)CC(=O)OC(C)C)c(C#N)c1C	?	1%	10	-4	18
CC(C)(C)n1ncc2c(=O)n(CC(=O)Nc3ccc(Cl)cc3)cnc21	-22%	275%	1	-4	-6
Cc1cc(=O)n2c(C(=O)Nc3ccc(Br)cc3)c(C(=O)Nc3ccccc3)sc2n1	.	.	.	-8	.
CS(=O)(=O)c1ccc(Cl)c(NC(=O)Cc2c(F)cccc2Cl)c1	1%	-1%	0	4	-11
O=C(Nc1cc(Sc2ccccn2)cc([N+](=O)[O-])c1)c1ccc([N+](=O)[O-])cc1	13µM*	3.3µM*	1	-29	-6
CC12CCC3C(CCC4(O)CC(O)CCC34C=NO)C1(O)CCC2C1=COC(=O)C1 (stereo not given)	.	.	.	-98*	.
COc1ccc(N(CC(=O)NCCSCc2ccco2)S(=O)(=O)c2ccccc2)cc1OC	-21%	12µM*	-2	-17	17
Cc1ccccc1-n1c(O)c(/C=C2/C(c3ccccc3)=Nc3ccccc32)c(=O)[nH]c1=O	12µM*	-15%	54*	-22	86*
Cc1nn(-c2ccc(Cl)cc2)c(NC(=O)C(C)C)c(-c2ccccc2)c1=O	24%	3%	0	-16	5
NC(=O)c1ncn([C@@H]2O[C@H](CNCc3cc(Cl)ccc3OCc3ccc(Cl)cc3)[C@@H](O)[C@H]2O)n1	.	.	.	-21	.
CC(C)OC(=O)Cn1nc(C(c2ccccc2)c2ccccc2)oc1=O	?	-24%	5	6	.
O=C(Nc1ccc(-c2cnco2)cc1)c1ccc(F)cc1F	0%	186%	34*	2	35*
CC(C)CC(=O)Nc1ccc(C(=O)Cn2c(=O)oc3ccccc32)cc1	-15%	?	14	1	26
CCOc1ccc(NC(=O)CSc2oc(-c3ccc(F)cc3)nc2S(=O)(=O)c2ccc(C)cc2)cc1	.	.	.	-4	.
CCOc1ccc(NC(=O)c2ccc(F)c(S(=O)(=O)N(CC)Cc3ccccc3)c2)cc1	.	.	.	-97*	.
Cc1ccc(CNC(=O)CCCN2C(=O)c3cccnc3Oc3ccc(Cl)cc32)cc1	.	.	.	0	.
Cc1ccc(-n2c(O)c(/C=C3/C(c4ccccc4)=Nc4ccccc43)c(=O)[nH]c2=O)cc1	8.3µM*	7.4µM*	29*	13	63*
CCC(=O)N1c2ccccc2CC1C(=O)NCCCN1CCN(c2ccccc2)CC1 (stereo not given)	.	.	.	29	.
CCS(=O)(=O)C1=NN2C(=N)/C(=C\c3ccc(OS(=O)(=O)c4ccccc4)cc3)C(=O)N=C2S1	6%	?	33*	.	38
CCOC(=O)N1CCN(c2ccc(C(=O)CC)cc2F)CC1	17%	-23%	14	45	28
Cc1ccc(-c2ccc(SCC(=O)Nc3nonc3C)nn2)cc1	56%	-5%	27*	45	42*
CCc1nc2c(OCC3CCCCC3)cccn2c1N(C)C(=O)c1ccccc1F	.	.	.	-37	.
O=C(Nc1nc(-c2cccs2)cs1)c1ccc(Cl)cc1	-3%	.	29	3	41
COc1ccc(-n2nnc(C(=O)Nc3ccccc3F)c2N)cc1	.	.	.	77	.
SMILES	Pf growth 48h	Pf growth 96h	Cycloheximide cs	HCMV antiviral	Shiga inhibitor
CC1=Nc2ccccc2N=C(NC(=O)CSc2nnnn2-c2ccccc2)C1c1ccccc1 (stereo not given)	?	-20%	-1	?	13
COc1ccccc1NC(=O)c1ccc2c(c1)OCO2	98%	?	50*	40	82*
CCCCn1c(O)c(C(CC)=NCc2ccc(F)cc2)c(=O)[nH]c1=O	?	?	-4	37	-6
Clc1nccc(NCc2ccccc2)n1	.	.	.	64	.
COc1ccc(CCNC(=O)CC2SC(=NCCc3ccccc3)NC2=O)cc1OC (stereo not given)	13µM*	9.3µM*	-3	-12	6
Cc1cccc(-n2c(O)c(/C=C/C=Nc3ccccc3)c(=O)[nH]c2=O)c1	0%	2%	-3	4	-5

Source: PubChem BioAssay
